Experimental data published in PubChem BioAssay (NCI).
Compounds without any hit were thinned out: in the full panel of roughly 79,000, 15% have a hit. Rule as the data show it: active = growth inhibition above about 70%; inactive = the rest.

Assays:
[1] = NCI Yeast Anticancer Drug Screen. Data for the rad52 strain (AID 147);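 also: 0% = growth of vehicle-treated control cultures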; conditions: S. cerevisiae rad52 mutant growth inhibition, active compounds read high
In short: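 Screen used a yeast mutant impaired in DNA repair. After compound exposure, growth was measured. Values reflect inhibition compared with vehicle-treated cells.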

[2] = NCI Yeast Anticancer Drug Screen. Data for the wt1 strain (AID 149);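 also: 0% = growth of vehicle-treated wt1 cultures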; conditions: S. cerevisiae wt1 strain (SPY 50644) growth inhibition, active compounds read high
In short: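 Measured: growth of wt1 yeast under compound versus vehicle treatment, reported as inhibition.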

[3] = NCI Yeast Anticancer Drug Screen. Data for the rad50EPP+ strain (AID 151);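 also: 0% = growth of vehicle-treated control cultures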; conditions: S. cerevisiae rad50 mutant strain, active compounds read high
In short: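 Exposing the rad50EPP+ strain to each compound, growth was compared with vehicle-only cultures to give inhibition.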

[4] = NCI Yeast Anticancer Drug Screen. Data for the mgt1 strain (AID 153); conditions: S. cerevisiae mgt1 mutant growth inhibition, active compounds read high
In short: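 Genetically defined yeast (mgt1) treated with compound; inhibition of growth expressed against vehicle-treated controls.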

[5] = NCI Yeast Anticancer Drug Screen. Data for the rad50 strain (AID 155);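 also: 0% = growth of vehicle-only cultures of the same strain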; conditions: S. cerevisiae rad50 strain growth inhibition, active compounds read high
In short: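 Growth of the mutant yeast was measured after compound exposure and referenced to vehicle-treated cultures.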

[6] = NCI Yeast Anticancer Drug Screen. Data for the mec2-1 strain (AID 157); conditions: S. cerevisiae mec2-1 strain, active compounds read high
In short: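 Readout is yeast growth inhibition, normalised to vehicle-treated controls, in the mec2-1 strain exposed to compound.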

[7] = NCI Yeast Anticancer Drug Screen. Data for the rad14 strain (AID 159);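 also: 0% = growth of vehicle-treated control cultures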; conditions: S. cerevisiae rad14 strain growth inhibition, active compounds read high
In short: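 Here, inhibition of yeast growth was measured after compound exposure, using a strain with a genetic defect in DNA damage repair and vehicle-treated cultures as the reference.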

[8] = NCI Yeast Anticancer Drug Screen. Data for the sgs1 mgt1 strain (AID 161);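 also: 0% = growth of cultures given vehicle only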; conditions: S. cerevisiae sgs1 mgt1 strain, active compounds read high
In short: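 This yeast growth screen uses a strain with defined DNA-repair lesions; compound-treated growth is compared with vehicle-treated growth.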

[9] = NCI Yeast Anticancer Drug Screen. Data for the CLN2oe strain (AID 163);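 also: 0% = growth of vehicle-only control cultures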; conditions: S. cerevisiae CLN2oe strain, active compounds read high
In short: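 Values reflect how much compound exposure reduced yeast growth, referenced to vehicle-exposed cells. Assay organism is a strain with a defined genetic change affecting cell-cycle control.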

[10] = NCI Yeast Anticancer Drug Screen. Data for the cln2 rad14 strain (AID 165);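 also: 0% = growth equal to vehicle treated cultures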; conditions: S. cerevisiae cln2 rad14 strain, active compounds read high
In short: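 Relative to vehicle controls, growth inhibition of compound-treated cln2 rad14 yeast was recorded.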

[11] = NCI Yeast Anticancer Drug Screen. Data for the bub3 strain (AID 167); conditions: S. cerevisiae bub3 mutant strain, active compounds read high
In short: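 Whole-cell yeast assay. The mutant strain was incubated with compounds, and growth inhibition was determined by comparison with vehicle-treated cells.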

[12] = NCI Yeast Anticancer Drug Screen. Data for the mlh1 strain (AID 171);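 also: 0% = growth of vehicle-treated control cultures of the same strain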; conditions: S. cerevisiae mlh1 strain growth inhibition, active compounds read high
In short: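 Steps: expose the defined-mutant yeast strain to compound; expose a parallel culture to vehicle; measure growth; express compound effect as inhibition relative to the vehicle culture.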

[13] = NCI Yeast Anticancer Drug Screen. Data for the sgs1 strain (AID 173);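 also: 0% = growth of vehicle-only control cultures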; conditions: S. cerevisiae sgs1 mutant, active compounds read high
In short: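 Treat defined-mutant yeast with compound; measure growth; calculate inhibition relative to vehicle-treated cells.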

[14] = NCI Yeast Anticancer Drug Screen. Data for the mlh1 rad18 strain (AID 175); conditions: S. cerevisiae mlh1 rad18 strain growth inhibition, active compounds read high
In short: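 Test agents were incubated with a yeast strain of defined genotype (DNA damage repair defect). Inhibition of growth was derived by comparison with vehicle-exposed cultures.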

[15] = NCI Yeast Anticancer Drug Screen. Data for the rad18 strain (AID 177); conditions: S. cerevisiae rad18 mutant growth inhibition, active compounds read high
In short: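 A genetically defined yeast mutant impaired in DNA damage repair was treated with test compounds, then its growth was measured against cultures receiving vehicle alone.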

[16] = at 5.0 µM (retest, dose inferred, filed as 0.5)
[17] = at 50.0 µM (retest, dose inferred, filed as 5.0)

Measured: growth inhibition

CCN(CC)CCNc1ccc2ncn3c4cc(OC)c(OC)c(=O)c4c(O)c1c23
inactive: [1]; at 1.2 µM 15% | [1]; at 3.7 µM 14% | [1]; at 11.0 µM 40% | [1]; at 33.0 µM 36% | [1]; at 100.0 µM 59% | [2]; at 1.2 µM -82% | [2]; at 3.7 µM 1% | [2]; at 11.0 µM 2% | [2]; at 33.0 µM 4% | [2]; at 100.0 µM 6% | [3]; at 1.2 µM 1% | [3]; at 3.7 µM 3% | [3]; at 11.0 µM 11% | [3]; at 33.0 µM 20% | [3]; at 100.0 µM 26% | [4]; at 1.2 µM 1% | [4]; at 3.7 µM 2% | [4]; at 11.0 µM 3% | [4]; at 33.0 µM 4% | [4]; at 100.0 µM 7% | [5]; at 1.2 µM 5% | [5]; at 3.7 µM 15% | [5]; [16] 2% | [5]; at 11.0 µM 30% | [5]; at 33.0 µM 46% | [5]; [17] -3% | [5]; at 50.0 µM 65.5% | [5]; at 100.0 µM 66% | [6]; at 1.2 µM -2% | [6]; at 3.7 µM -1% | [6]; [16] -3% | [6]; at 11.0 µM 0% | [6]; at 33.0 µM 8% | [6]; [17] -12% | [6]; at 50.0 µM 23.5% | [6]; at 100.0 µM 11% | [7]; at 1.2 µM -1% | [7]; at 3.7 µM 0% | [7]; at 11.0 µM 5% | [7]; at 33.0 µM 4% | [7]; at 100.0 µM 8% | [8]; [16] 10% | [8]; [17] 17% | [8]; at 50.0 µM 12.8% | [9]; at 1.2 µM -6% | [9]; at 3.7 µM -4% | [9]; at 11.0 µM 0% | [9]; at 33.0 µM -2% | [9]; at 100.0 µM 5% | [10]; [16] -5% | [10]; [17] 48% | [10]; at 50.0 µM 26.4% | [11]; at 1.2 µM -1% | [11]; at 3.7 µM -3% | [11]; [16] 11% | [11]; at 11.0 µM 0% | [11]; at 33.0 µM -2% | [11]; [17] 16% | [11]; at 50.0 µM 11.8% | [11]; at 100.0 µM 4% | [12]; at 1.2 µM -1% | [12]; at 3.7 µM 0% | [12]; at 11.0 µM 1% | [12]; at 33.0 µM 3% | [12]; at 100.0 µM 7% | [13]; at 1.2 µM 0% | [13]; at 3.7 µM 5% | [13]; at 11.0 µM 3% | [13]; at 33.0 µM 4% | [13]; at 100.0 µM 5% | [14]; [16] 38% | [14]; [17] -10% | [14]; at 50.0 µM 20.3% | [15]; at 1.2 µM -4% | [15]; at 3.7 µM -1% | [15]; at 11.0 µM 5% | [15]; at 33.0 µM -7% | [15]; at 100.0 µM 1%

Cc1nc(Nc2ccccc2[N+](=O)[O-])sc1C(=O)CC(=O)C(=O)Nc1c(C(C)C)cccc1C(C)C
inactive: [1]; at 1.2 µM -2% | [1]; at 3.7 µM -2% | [1]; at 11.0 µM -1% | [1]; at 33.0 µM -5% | [1]; at 100.0 µM 1% | [2]; at 1.2 µM 2% | [2]; at 3.7 µM 4% | [2]; at 11.0 µM 3% | [2]; at 33.0 µM 5% | [2]; at 100.0 µM 4% | [3]; at 1.2 µM 5% | [3]; at 3.7 µM 17% | [3]; at 11.0 µM 37% | [3]; at 33.0 µM 50% | [3]; at 100.0 µM 59% | [4]; at 1.2 µM -1% | [4]; at 3.7 µM 0% | [4]; at 11.0 µM 0% | [4]; at 33.0 µM -11% | [4]; at 100.0 µM -1% | [5]; at 1.2 µM -5% | [5]; at 3.7 µM -16% | [5]; [16] 10% | [5]; at 11.0 µM -17% | [5]; at 33.0 µM 2% | [5]; [17] 1% | [5]; at 50.0 µM -1.6% | [5]; at 100.0 µM 3% | [6]; at 1.2 µM 2% | [6]; at 3.7 µM 4% | [6]; [16] 3% | [6]; at 11.0 µM 3% | [6]; at 33.0 µM 6% | [6]; [17] 8% | [6]; at 50.0 µM 17.9% | [6]; at 100.0 µM 6% | [7]; at 1.2 µM 0% | [7]; at 3.7 µM -2% | [7]; at 11.0 µM 1% | [7]; at 33.0 µM 0% | [7]; at 100.0 µM 3% | [8]; [16] 7% | [8]; [17] 11% | [8]; at 50.0 µM 34% | [9]; at 1.2 µM 3% | [9]; at 3.7 µM 1% | [9]; at 11.0 µM 4% | [9]; at 33.0 µM 11% | [9]; at 100.0 µM 12% | [10]; [16] 35% | [10]; [17] 12% | [10]; at 50.0 µM 47.1% | [11]; at 1.2 µM 3% | [11]; at 3.7 µM 5% | [11]; [16] -3% | [11]; at 11.0 µM 7% | [11]; at 33.0 µM 12% | [11]; [17] 33% | [11]; at 50.0 µM 41.2% | [11]; at 100.0 µM 12% | [12]; at 1.2 µM 2% | [12]; at 3.7 µM 3% | [12]; at 11.0 µM 5% | [12]; at 33.0 µM 5% | [12]; at 100.0 µM 5% | [13]; at 1.2 µM 2% | [13]; at 3.7 µM 4% | [13]; at 11.0 µM 2% | [13]; at 33.0 µM 7% | [13]; at 100.0 µM 6% | [14]; [16] 4% | [14]; [17] 14% | [14]; at 50.0 µM -5.1% | [15]; at 1.2 µM -3% | [15]; at 3.7 µM 1% | [15]; at 11.0 µM 1% | [15]; at 33.0 µM 0% | [15]; at 100.0 µM -3%
